Only some compounds are listed: those with a hit (about 2.4% of all), similar ones and a draw of the others.
L3MBTL1 block = L3MBTL1 (human) inhibition; Q9Y468; AlphaScreen L3MBTL1–H3K9me1 peptide binding; Potency, µM (highest dose often 57.1 µM), for the others: top-dose activity, negative = inhibition, usual class: inhibitors; 0.66% of 230,000 active; AID 485360; also: potency is read from the fitted curve at half-maximal effect; % is scaled to controls: 0 for no effect and ±100 for the full control effect; nearly all actives have a fitted effect of over 60% in size
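First, the protein-peptide complex forms for 30 min at room temperature (L3MBTL1 50 nM, biotinylated H3K9me1 peptide 75 nM). Next, compounds are pin-transferred and incubated 30 min. Finally, AlphaScreen beads are added and read after 30 min.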
Pol iota inh = DNA polymerase iota (human) inhibition; Pol iota fluorescent replication assay, 10 min; Potency, µM (doses to about 115 µM), for inactives: at the highest dose activity, negative = inhibition, usual class: inhibitors; 1% of 390,000 active; AID 588590; also: potency is read from the fitted curve at half-maximal effect
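Pol iota at 10 nM preincubated 15 min with compounds at room temperature; reaction started with fluorescent substrate, 50 nM final. Fluorescence read kinetically at 0 and 10 min; buffer-only wells as negative control.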
Pol kappa inh-1 = DNA polymerase kappa (human) inhibition; purified Pol kappa, fluorescent DNA synthesis assay, 10 min; 0.53% of 400,000 active; Q9UBT6; Potency, µM (highest dose often 107 µM), for the others: top-dose activity, negative = inhibition, usual class: inhibitors; also: potency is read from the fitted curve at half-maximal effect; % is scaled to controls: 0 for no effect and ±100 for the full control effect
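10 nM Pol kappa preincubated 15 min at room temperature with compounds, then reaction started with substrate at 50 nM final. Fluorescence read kinetically at 0 and 10 min; buffer-only wells served as negative control.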
POLB inh = inhibitors of human DNA polymerase beta; Pol beta primer extension/strand displacement, fluorescence kinetic; Potency, µM (doses to about 114 µM), without a hit: top-dose activity change, negative = inhibition, usual class: inhibitors; 1.3% of 340,000 active; also: potency is read from the fitted curve at half-maximal effect; % is scaled to controls: 0 for no effect and ±100 for the full control effect
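Values derive from four-parameter Hill fits of normalized kinetic data: reads at 0 and 10 min following addition of 50 nM substrate to 10 nM Pol beta preincubated 15 min with compound.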
Pol eta inh-1 = DNA polymerase eta (human) inhibition; Q9Y253; recombinant Pol eta, fluorescent DNA replication assay; Potency, µM (highest dose often 114 µM), for the others: at the top dose activity change, negative = inhibition, hits mostly inhibitors; 1.2% of 390,000 active; AID 588591; also: potency is read from the fitted curve at half-maximal effect; % is scaled to controls: 0 for no effect and ±100 for the full control effect
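Pol eta at 10 nM preincubated with compounds 15 min at room temperature; reaction started with fluorescent substrate (50 nM final) and read kinetically at 0 and 10 min.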
GALK inh confirm = confirmation of human galactokinase (GALK) inhibitors | AID 2015 | 70% of 150 active | shares compounds with Pol eta inh-1 | Potency, µM (top dose mostly 115 µM), inactives show at the top dose activity, negative = inhibition, most hits filed as inhibitors | purified GALK, Kinase-Glo ATP depletion luminescence
Target sequence (P51570 whole entry, looked up): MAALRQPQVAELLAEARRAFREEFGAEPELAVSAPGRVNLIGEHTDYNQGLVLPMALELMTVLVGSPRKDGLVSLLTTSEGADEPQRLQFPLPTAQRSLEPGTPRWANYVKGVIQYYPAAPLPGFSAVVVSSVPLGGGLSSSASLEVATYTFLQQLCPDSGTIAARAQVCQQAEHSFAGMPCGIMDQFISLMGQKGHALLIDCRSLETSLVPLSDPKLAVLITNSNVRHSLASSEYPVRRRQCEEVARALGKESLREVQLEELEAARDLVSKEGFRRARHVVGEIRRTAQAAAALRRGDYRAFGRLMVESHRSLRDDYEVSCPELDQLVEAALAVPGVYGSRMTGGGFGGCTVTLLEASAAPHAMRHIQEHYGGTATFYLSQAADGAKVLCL
GALK redox cs = generates H2O2 by redox cycling, flagging GALK artifacts; Potency, µM (doses to about 115 µM), for the others: at the highest dose activity change, negative = H2O2 signal, hits mostly inhibitors; Phenol red-HRP H2O2 redox cycling, absorbance 600 nm; 40% of 150 active; shares compounds with Pol eta inh-1; AID 2035
HEK293 tox = counter-screen for GALK inhibitors: HEK293 cell cytotoxicity; Potency, µM (titrated, usually from 46.1 µM), for inactives: at the highest dose activity change, negative = cytotoxicity, usual class: inhibitors; 10% of 170 active; shares compounds with Pol eta inh-1; AID 2547; HEK-293 viability, ATP luminescence (CellTiter-Glo), 24/48 h; also: potency is read from the fitted curve at half-maximal effect; % is scaled to controls: 0 for no effect and ±100 for the full control effect
Pol kappa inh-2 = Pol kappa (human) inhibition, cherry-pick confirmation | shares compounds with Pol eta inh-1 | purified Pol-kappa, fluorescent strand-displacement substrate | Potency, µM, hits mostly inhibitors | 76% of 920 active; also: potency is read from the fitted curve at half-maximal effect
Pol eta inh-2 = Pol eta (human) inhibition, cherry-pick confirmation | 64% of 2,600 active | Potency, µM, hits mostly inhibitors | Pol eta primer extension, TAMRA/BHQ fluorescence, 10 min | shares compounds with Pol eta inh-1; also: potency is read from the fitted curve at half-maximal effect
* = called active by the depositor; ? = inconclusive; nt = no result shown; [ ] = remark or other dose. Calls follow the shape of the dose curve; as a rule, active = well fitted curve in the direction sought with a large enough effect; inconclusive = small, poorly fitted or top-dose-only effect, or another doubt; inactive = no such curve, though single readings can be large; an effect the other way counts as inactive or inconclusive.

SMILES | L3MBTL1 block | Pol iota inh | Pol kappa inh-1 | POLB inh | Pol eta inh-1 | Pol eta inh-2 | others
O=C(c1ccco1)N1CCC2(CC1)CCN(c1ccc(-c3ccccc3)cc1)CC2 | nt | nt | 5%[60.1 µM] | nt | nt | nt
NC1=NC(=O)/C(=C/c2cn(CCC(=O)O)nc2-c2ccc(Cl)cc2)S1 | -5% | -17% | -16% | 30% | 14µM* | nt | Pol kappa inh-2=17*
COC(=O)CSc1nc(N)c(C#N)c(-c2ccco2)c1C#N | 4% | 8% | -20% | 29% | ? | nt
Cc1cc(O)c(Oc2cc(C)cc(O)c2O)c(O)c1 | -2% | 40µM* | 22µM* | 3.5µM* | 22µM* | 38*
O=C1/C(=C\c2cccc([N+](=O)[O-])c2O)SC(=S)N1Cc1ccccc1 | nt | ? | -32% | 35µM* | 79µM* | ?
O=C(/C=C/c1ccco1)NC(=S)NNC(=O)c1ccco1 | ? | ? | -32% | ? | 50µM* | nt | Pol kappa inh-2=?
C=CCNC(=S)NNC(=O)c1ccco1 | -2% | 43% | -2% | 7% | -2% | nt
CC1=C(C#N)C(=O)NC(=O)/C1=C\c1ccc(-c2ccc(C)cc2[N+](=O)[O-])o1 | 25µM* | ? | -13% | 32µM* | 50µM* | ?
O=C(OCc1nnc(-c2ccccc2)o1)c1ccc([N+](=O)[O-])o1 | ? | ? | -8% | nt | 1% | nt
O=C(Nc1cc(C(=O)Nc2ccccc2C(=O)O)cc(C(=O)Nc2ccccc2C(=O)O)c1)c1ccccc1 | nt | ? | ? | 6% | 14µM* | 30*
COc1cc2c(cc1NC(=O)c1ccccc1C)n(C)c(=O)n2C | nt | 48% | -5% | 9% | -7% | nt
Cc1ccccc1NS(=O)(=O)c1ccc2[nH]cc(C(=O)NC(C)c3ccccc3)c(=O)c2c1 (configuration not stated) | nt | ? | 4%[60.1 µM] | 40µM* | 25µM* | ?
Cc1cccc(C)c1NC(=O)Cn1cc(S(=O)(=O)Cc2ccc(F)cc2)c2ccccc21 | nt | ? | ? | 28µM* | ? | ? | Pol kappa inh-2=?
COc1ccccc1N1CCN(C(=O)c2cnn(-c3ccc(C)c(C)c3)c2C2CCN(C(=O)OC(C)(C)C)CC2)CC1 | nt | 8% | -3% | -12% | -24% | nt
Cc1oc2c(c1C(=O)Nc1cccc(C(=O)O)c1)CCCC2 | nt | 79µM* | -15% | ? | 50µM* | ?
Cc1cc(C)n(CC(=O)NC2C(=O)N3C(C(=O)O)=C(CSc4nnc(C)s4)CSC23)n1 (configuration not stated) | nt | -14% | -15% | ? | 22µM* | ?
Nc1ccc2cccnc2c1 | nt | -5% | -4% | nt | nt | nt
COc1cc(C2NC(=S)NC(c3ccccc3)=C2C(C)=O)cc(Cl)c1OCC(=O)O (configuration not stated) | 9% | 0% | -16% | -19% | -8% | nt
O=C1C=C(c2ccc3c(c2)OCO3)C[C@@H](c2ccc3c(c2)OCO3)C1 | -9% | -3% | -13% | nt | 7% | nt
O=C(O)C(Cc1ccc2c(c1)oc1ccccc12)NCP(=O)(O)O (configuration not stated) | nt | nt | 15%[60.1 µM] | nt | nt | nt
O=C(/C=C/c1ccco1)c1cccc([N+](=O)[O-])c1 | nt | 50µM* | ? | nt | 20µM* | ?
Cc1ccccc1NS(=O)(=O)c1ccc2[nH]cc(C(=O)N3CCCCC3)c(=O)c2c1 | ? | ? | -11%[60.1 µM] | ? | 45µM* | 76*
O=C(CCCN1C(=O)/C(=C\c2ccccc2)SC1=S)Nc1ccc(C(=O)O)cc1 | nt | ? | -18% | -15% | ? | nt
CSc1nnc(-c2ccco2)c(-c2ccco2)n1 | nt | ? | ? | 8.9µM* | 11µM* | ?
O=C(NCc1cccc(Cl)c1)C1CCCN(c2ncnc3onc(-c4ccc(F)cc4)c23)C1 (configuration not stated) | nt | -2% | -12% | 18% | -28% | nt
SMILES | L3MBTL1 block | Pol iota inh | Pol kappa inh-1 | POLB inh | Pol eta inh-1 | Pol eta inh-2 | others
CCCCn1c(=N)c(S(=O)(=O)c2ccc(Cl)cc2)cc2c(=O)n3cccc(C)c3nc21 | nt | 14% | -14% | -2% | -19% | nt
Cc1cc[n+](-c2[nH]c(=O)sc2/C=N/NC([S-])=Nc2ccccc2)cc1 | ? | 22µM* | 79µM* | -14% | 22µM* | 76*
C#CCOc1ccc(/C=C2/C(=O)N(c3cccc(C(=O)O)c3)N=C2C)cc1OC | -13% | 2µM* | -23% | 13% | 50µM* | ?
COc1cccc2cc(C(=O)N(Cc3cccs3)Cc3cccs3)c(=O)oc12 | nt | -1% | 1% | nt | nt | nt
CCS(=O)(=O)C1=NSC2=NC(=O)/C(=C\c3ccc(OC(=O)c4ccco4)c(OC)c3)C(=N)N21 | nt | ? | 2% | 27% | ? | nt
Nc1c(C(=O)Nc2cccc(C(=O)O)c2)sc2nc3c(cc12)CCCC3 | nt | 23% | -9% | 1% | ? | ? | Pol kappa inh-2=21*
COc1ccc(C(=O)Oc2ccc(/C=N/NC(=O)c3ccccc3OC)cc2[N+](=O)[O-])cc1 | 4% | 15% | 0% | 17% | -6% | nt
CC1=C(C(N)=O)C(c2cccs2)n2nc(-c3cccc(C)c3)nc2N1 (configuration not stated) | 9% | 11% | -9% | 26% | 7% | nt
Cc1ccc(CN(C(=O)COc2c(C)cccc2C)C2CCS(=O)(=O)C2)o1 (configuration not stated) | nt | -7% | 16% | 24% | nt | nt
Cc1ccc(C)c(/C=C(\C(=O)O)c2ccc(S(=O)(=O)N3CCCCC3)s2)c1 | ? | ? | ? | 22µM* | 50µM* | ?
N=C1/C(=C/c2cccs2)C(=O)N=C2SN=C(SCc3ccccc3)N12 | 0% | ? | -4% | ? | 25µM* | nt | GALK inh confirm=42µM*;GALK redox cs=1%;HEK293 tox=-7%
Cc1ccc(C)c(N2CCN(C(c3ccccc3)c3nnc(-c4ccccc4F)o3)CC2)c1 (configuration not stated) | nt | -4% | 4% | -22% | -26% | nt
C=C[C@@]1(C)CC(=O)[C@]2(O)[C@@]3(C)[C@H](O)CCC(C)(C)[C@@H]3[C@H](O)[C@H](OC(C)=O)[C@@]2(C)O1 | nt | nt | 15%[60.1 µM] | nt | nt | nt
CNc1ccc(C(=O)Oc2cc(O/N=[N+](\[O-])N(C)C)c([N+](=O)[O-])cc2[N+](=O)[O-])cc1 | nt | 59% | -5% | nt | nt | nt

Bioassay records: PubChem, National Center for Advancing Translational Sciences (NCATS)
